# PLK1 PBD inh – qHTS for Inhibitors of PLK1-PDB (polo-like kinase 1 - polo-box domain): Primary Screen; AID 720504, 2013; actives 2.8% (n = 360,000); Serine/threonine-protein kinase PLK1 (Homo sapiens), P53350; Potency, µM, without a hit: max response, negative = inhibition, most hits filed as inhibitors; Plk1 PBD binding of FITC phosphopeptide, fluorescence polarization; note: series mostly up to about 57 µM; nearly all actives have a fitted effect of over 65% in size
# VDR inh – Inhibitors of the vitamin D receptor (VDR): qHTS; VDR-SRC2-3 peptide fluorescence polarization, 2 h; Potency, µM, for the others: max response, negative = inhibition, usual class: inhibitors; actives 0.93% (n = 400,000)
#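 The screen uses fluorescence polarization to detect compounds that interfere with recruitment of the SRC2-3 coactivator peptide to VDR; plates are read after 2 h at room temperature.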
# DT40 TDP1 CPT – qHTS for Inhibitors of human tyrosyl-DNA phosphodiesterase 1 (TDP1): qHTS in cells in presence of CPT; chicken DT40 Tdp1-/-;hTDP1 cells + 20 nM CPT, ATP luminescence, 48 h; Potency, µM (top dose mostly 46.2 µM), for the others: at the highest dose activity change, negative = growth inhibition, hits mostly inhibitors; actives 12% (n = 420,000); note: nearly all actives have a fitted effect of over 55% in size
#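 Chicken DT40 Tdp1-/- cells complemented with human TDP1, 400 cells/well, exposed to compounds plus 20 nM camptothecin for at least 48 h at 37 C; viability read as ATP content by CellTiter-Glo luminescence.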
# GCN5L2 inh – qHTS Assay for Inhibitors of GCN5L2 | Potency, µM (titrated, usually from 58.9 µM), without a hit: at the highest dose activity change, negative = inhibition, actives largely listed as inhibitors | actives 0.21% (n = 390,000) | Histone acetyltransferase KAT2A (Homo sapiens), Q92830 | GCN5L2 HAT assay, ThioGlo1 CoA-SH fluorescence
# Target sequence (Q92830 whole entry, looked up): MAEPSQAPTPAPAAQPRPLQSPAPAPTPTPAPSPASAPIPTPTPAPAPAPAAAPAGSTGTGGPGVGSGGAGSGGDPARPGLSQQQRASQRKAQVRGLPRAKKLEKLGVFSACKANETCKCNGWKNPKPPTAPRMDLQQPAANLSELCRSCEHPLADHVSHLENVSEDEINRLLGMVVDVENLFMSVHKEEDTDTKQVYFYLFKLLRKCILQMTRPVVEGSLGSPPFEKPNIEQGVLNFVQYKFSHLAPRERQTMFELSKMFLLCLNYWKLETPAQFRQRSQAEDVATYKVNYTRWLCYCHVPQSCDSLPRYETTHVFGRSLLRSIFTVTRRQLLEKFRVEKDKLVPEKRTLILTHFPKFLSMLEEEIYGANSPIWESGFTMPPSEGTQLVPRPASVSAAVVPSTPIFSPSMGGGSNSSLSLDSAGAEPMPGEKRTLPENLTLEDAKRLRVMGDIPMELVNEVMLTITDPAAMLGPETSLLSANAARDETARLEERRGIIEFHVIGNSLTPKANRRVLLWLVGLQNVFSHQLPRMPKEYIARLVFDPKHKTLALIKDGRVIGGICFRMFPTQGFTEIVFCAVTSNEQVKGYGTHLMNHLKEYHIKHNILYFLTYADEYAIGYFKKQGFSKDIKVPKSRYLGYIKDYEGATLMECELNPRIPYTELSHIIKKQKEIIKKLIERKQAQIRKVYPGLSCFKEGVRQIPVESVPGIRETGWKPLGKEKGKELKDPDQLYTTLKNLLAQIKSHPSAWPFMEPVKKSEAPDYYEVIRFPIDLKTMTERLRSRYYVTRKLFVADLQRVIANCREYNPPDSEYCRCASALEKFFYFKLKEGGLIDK
#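 Fluorescence readout, Ex340nm/Em540nm: ThioGlo1 (50uM final) reacts with free CoA thiol released as 20nM GCN5L2 acetylates H3(1-25) peptide (75uM) using acetyl-CoA (70uM). Compound and enzyme sat 15 min beforehand; 20 min room-temperature reaction.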
# TDP1 block – qHTS Assay for Inhibitors of Tyrosyl-DNA Phosphodiesterase (TDP1); Potency, µM (titrated, usually from 130 µM), inactives show at the top dose activity change, negative = inhibition, usual class: inhibitors; AID 485290, 2010; recombinant TDP1, AlphaScreen DNA substrate cleavage; actives 0.28% (n = 350,000); Tyrosyl-DNA phosphodiesterase 1 (Homo sapiens), Q9NUW8; note: nearly all actives have a fitted effect of over 40% in size
#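 Recombinant human Tdp1 (E. coli-expressed, 1 nM final) preincubated with compounds 15 min at room temperature, then 5'-biotin/3'-phosphotyrosine-FITC DNA substrate (15 nM final) added for 5 min. AlphaScreen beads (10 ug/ml final) added 10 min; cleavage lowers signal.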
# DT40 TDP1 no CPT – qHTS for Inhibitors of human tyrosyl-DNA phosphodiesterase 1 (TDP1): qHTS in cells in absence of CPT. DT40 Tdp1-/- hTDP1 cells, no CPT, ATP luminescence, 48 h. Potency, µM (highest dose often 46.2 µM), inactives show at the top dose activity change, negative = growth inhibition, hits mostly inhibitors. actives 15% (n = 420,000). AID 686978, 2013; note: nearly all actives have a fitted effect of over 55% in size
#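 Growth kinetics read by CellTiter-Glo luminescence after ≥48 hr at 37 °C. Cells: DT40 Tdp1-/- stably carrying human TDP1, 400 per well, compound exposure in the absence of CPT (DMSO vehicle).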
# Numbers without * were called inactive; u = inconclusive; x = no result given; [ ] = another dose, or the depositor's remark. This is a sample that favours compounds with a hit; in the whole collection about 18% have one here. Calls come from the whole dose curve; as a rule, active = well fitted curve in the direction sought with a large enough effect; inconclusive = small, poorly fitted or top-dose-only effect, or another doubt; inactive = no such curve, though single readings can be large; an effect the other way counts as inactive or inconclusive. % is set by controls: 0 for no effect and ±100 for the full control effect; potency is the fitted concentration of half-maximal effect.
SMILES,PLK1 PBD inh,VDR inh,DT40 TDP1 CPT,GCN5L2 inh,TDP1 block,DT40 TDP1 no CPT
COc1ccccc1N(C)S(=O)(=O)c1ccc(Cl)c(C(=O)Nc2cccc(C)n2)c1,0.4%,10.6%,18.4µM*,-6.8%,-8.5%,16.4µM*
COc1cc(OC)cc(-c2cc3nc(C)c(CCC(=O)NCc4ccc(Cl)cc4)c(C)n3n2)c1,x,-10.5%,u,-0.8%,2.3%,u
Cc1cc(O)cc2c1C1CCC3(C)C(O)CCC3C1C=C2 (stereo not drawn),-26.4%,17.1%,u,x,x,20.6µM*
CCCCC(=O)O[C@@]1(C(=O)CO)C(C)CC2C3CCC4=CC(=O)C=C[C@@]4(C)[C@]3(F)C(O)C[C@]21C (stereo partly drawn),x,u,-24.1%,-24.3%,7.7%,-19.9%
CCOC(=O)[C@]12CCC=C1N(Cc1ccco1)C(=O)[C@H](CC(=O)NCCC(C)C)C2,-0.9%,x,-1.0%,x,x,-26.9%
O=C(c1ccccn1)N1N=C2/C(=C/c3ccc(F)cc3)CCCC2C1c1ccc(F)cc1 (stereo not drawn),1.9%,1.3%,u,-8.4%,2.6%,u
CC(=O)Oc1ccc(C(=O)Nc2cccc(C(=O)c3ccc(C)c(C)c3)c2)cc1,-0.1%,4.4%,u,-14.8%,6.8%,u
C[C@]12CC[C@@H]3c4ccc(O)cc4[C@@H](O)C[C@H]3[C@@H]1CC[C@@H]2O,x,x,x,1.6%,-5.5%,x
CCOC(=O)[C@]12CCC=C1N(Cc1ccccc1)C(=O)[C@H](CC(=O)NCc1cccs1)C2,-13.0%,x,u,x,x,23.1µM*
O=C(/C=C/c1ccccc1Cl)Nc1cccnc1,0.1%,-5.3%,-10.2%,-16.6%,3.9%,-24.4%
CCN(CC)c1ccc(C=C(c2nnnn2-c2ccccc2)c2nnnn2-c2ccccc2)cc1,13.1%,-7.3%,u,-4.0%,4.6%,10.3µM*
CCN(C(=O)Cn1nc2c3cc(F)ccc3n(Cc3cccc(C)c3)cc-2c1=O)c1cccc(C)c1,x,5.2%,-5.3%,-1.1%,11.3%,-1.2%
CCOc1ccc(NC(=O)Cc2ccccc2)c([N+](=O)[O-])c1,-17.3%,-13.4%,u,27.3%,3.0%,-27.9%
COc1ccc(Br)cc1/C=C/C(=O)c1ccc(NC(C)=O)cc1,-10.4%,u,5.8µM*,-2.3%,-3.0%,4.11µM*
CCOC(=O)C1CCN(C(=O)c2ccc(SC)cc2OC)CC1,29.9µM*,9.2%,u,0.5%,-2.3%,u
CC(NC(=O)C1CCN(Cc2ccc(Oc3ccccc3)cc2)CC1)c1cccc2ccccc12 (stereo not drawn),1.4%,x,23.1µM*,x,x,14.6µM*
Cc1ccc(S(=O)(=O)N2CCC[C@H]2C(=O)Nc2ccccc2Cl)cc1,-8.8%,-1.5%,4.0%,-4.3%,-2.6%,16.4µM*
CC(CC(=O)N1CCc2ccccc21)S(=O)(=O)c1ccc2c(c1)NC(=O)CO2 (stereo not drawn),26.7µM*,-9.2%,-20.8%,-4.3%,-2.0%,-12.3%
CCc1nc2c(OCc3ccccc3)cccn2c1N(C)C(=O)c1ccc2c(c1)OCO2,4.8%,x,u,x,x,u
COc1cccc(-c2cc(C(=O)N3CCc4ccccc4C3)[nH]n2)c1,1.4%,9.4%,-18.0%,-2.0%,1.7%,-14.2%
CCOC(=O)[C@]12CCCC=C1N(Cc1ccc(Cl)cc1Cl)C(=O)[C@H](CC(=O)NCc1cccc3ccccc13)C2,-8.3%,x,25.9µM*,x,x,16.4µM*
O=C(Cn1c(C(=O)N2CCc3ccccc3C2)cc2sccc21)c1ccccc1,-26.1%,5.2%,29.1µM*,-11.2%,1.0%,u
C[C@H](Cc1ccccc1)Nc1ncnc2c1ncn2[C@@H]1O[C@H](CO)[C@H](O)[C@H]1O,x,x,x,x,-2.4%[56.1 µM],x
O=C(N/N=C/c1ccc(F)cc1)c1ccccc1,-0.7%,-4.4%,3.3%,3.5%,-3.4%,-6.4%
Cc1ccccc1-c1ccc2ncnc(N(C)Cc3ccco3)c2c1,x,31.6µM*,u,-24.4%,x,u
SMILES,PLK1 PBD inh,VDR inh,DT40 TDP1 CPT,GCN5L2 inh,TDP1 block,DT40 TDP1 no CPT
CC(=O)Nc1ccc(Nc2ncnc3c2c(-c2ccccc2)cn3-c2ccc(C)c(Cl)c2)cc1,x,13.5%,9.2µM*,-7.2%,10.4%,8.2µM*
CCOc1ccc(S(=O)(=O)N2CCCC(C(=O)NCc3ccncc3)C2)cc1 (stereo not drawn),4.4%,6.0%,u,1.1%,5.5%,u
CCN(C(=O)Cn1c(SCc2ccccc2F)nc2cccnc21)c1ccccc1,x,-2.3%,u,-5.3%,2.5%,u
Cc1ccnc(SCC(=O)c2ccc(Br)cc2)c1C#N,-12.3%,12.8%,u,-1.8%,-1.3%,20.6µM*
O=C(/C(=C/c1ccc(Cl)cc1)c1nc2ccccc2[nH]1)c1ccccc1,-3.1%,-22.7%,13µM*,-1.2%,6.2%,7.31µM*
O=C(CCCOC(=O)c1ccc(O)cc1O)c1ccc(Br)cc1,-2.1%,-20.5%,u,-12.5%,-8.3%[0.505 µM],23.1µM*
COc1cc(CNCCc2c[nH]c3ccccc23)cc(Cl)c1OCC(N)=O,-1.2%,0.3%,u,0.5%,8.7%,u
O=C(NCCCN1CCOCC1)C(c1ccccc1)c1ccccc1,-13.3%,0.2%,-0.1%,-6.3%,3.3%,2.0%
O=C(Nc1ccc(S(=O)(=O)N2CCOCC2)cc1)c1ccc(F)cc1,-16.5%,3.0%,6.1%,-9.0%,x,-26.6%
C/C(CC(=O)Nc1ccc2c(c1)OCCO2)=N\NC(=O)C(=O)Nc1ccccc1C,-7.7%,-5.7%,6.1%,-2.7%,5.1%,0.4%
COc1ccc([C@H]2N[C@]3(CCCN(Cc4ccccc4)C3=O)[C@H]3C(=O)N(Cc4ccccc4)C(=O)[C@@H]23)cc1,-13.5%,x,-6.5%,x,x,u
COc1ccc(CCNC(=O)c2cnc3sc(N4CCOCC4)nn3c2=O)cc1,x,-4.3%,u,-6.0%,-3.9%,u
CCc1nnc(NS(=O)(=O)c2ccc(N=Cc3c(C)[nH]n(-c4ccc(Cl)cc4)c3=O)cc2)s1,u,-8.7%,u,-6.6%,8.2%,u
CCn1c(SCC(=O)NC2CC2)nc2ccccc21,-6.1%,x,-10.6%,x,x,-15.1%

# Screens as filed in PubChem BioAssay.
